The target in one assay is Serine/threonine-protein kinase 26 (Homo sapiens) (UniProt Q9P289). Conditions: at 1 µM.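 Further: mean inhibition of MST4 kinase activity, reported from the GSK PKIS inhibitor-set screening panel.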
Chain of Serine/threonine-protein kinase 26 (Homo sapiens) (Q9P289 2-416 limits assumed): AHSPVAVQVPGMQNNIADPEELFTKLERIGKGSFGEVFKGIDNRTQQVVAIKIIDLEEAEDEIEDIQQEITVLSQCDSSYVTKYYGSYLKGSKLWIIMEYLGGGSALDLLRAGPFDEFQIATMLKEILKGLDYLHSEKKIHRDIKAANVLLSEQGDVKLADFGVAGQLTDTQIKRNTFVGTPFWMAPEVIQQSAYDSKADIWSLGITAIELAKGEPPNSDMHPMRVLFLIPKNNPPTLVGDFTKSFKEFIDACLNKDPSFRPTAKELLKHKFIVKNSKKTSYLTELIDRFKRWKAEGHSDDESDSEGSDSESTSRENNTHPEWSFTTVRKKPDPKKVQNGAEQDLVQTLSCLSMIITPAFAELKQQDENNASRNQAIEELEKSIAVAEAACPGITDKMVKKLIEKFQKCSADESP
The inhibition is the change of the read-out against control, counted positive when it falls. Regarding `O=C(Nc1n[nH]c2nc(-c3ccc(O)cc3)c(Br)cc12)C1CC1`, the inhibition came out at 35%.
For `Fc1ccc(-c2ncn(CCCN3CCOCC3)c2-c2ccncc2)cc1`, the inhibition was found to be 0.15%.
On the same count and under the same terms, as for `COc1ccc2cc(-c3c(-c4ccncc4)nc(-c4ccc([S+](C)[O-])cc4C)n3C)ccc2c1` (stereo unspecified), the figure is 3.65%.
For the compound `c1ccc(Oc2ccc(Nc3ncc(-c4ccccc4)o3)cc2)cc1`, the inhibition was determined as 0.79%.
As to `NC(=O)c1cc(-c2ccncc2)cc(-c2ccccc2)c1N`, the inhibition was -1.56%.
Turning to `O=C(NCC1CC1)c1ccc(-c2cccc(C(=O)NC3CC3)c2)cc1`, the inhibition is -6.13%.
As for `O=C1Nc2ccccc2/C1=C/Nc1ccc(-n2cncn2)cc1`, the inhibition was found to be 5.15%.
As for `CN(C)c1ccc2c(c1)/C(=C/Nc1ccc(S(N)(=O)=O)cc1)C(=O)N2`, the inhibition turned out to be 20.2%.
As for `CN(C)CCCNc1nccc(-c2c(-c3ccc(F)cc3)nn3cc(C(F)(F)F)ccc23)n1`, the inhibition came to 0.55%.
On the same count and under the same terms, next, `COc1ccc2ncn(-c3cc(O[C@H](C)c4ccccc4Cl)c(C(N)=O)s3)c2c1`: -5.03%; `CN(C)CCOc1ccc(-c2cc(-c3ccc4c(c3)CCC4=NO)c(-c3ccncc3)o2)cc1`: 3.69%.
As to `Cc1nnc(-c2ccc(C)c(-c3ccc(C(=O)NCc4ccc(Cl)cc4)cc3)c2)o1`, the inhibition is 0.59%.
As to `O=C(Nc1n[nH]c2nc(-c3ccco3)ccc12)C1CC1`, the inhibition stood at 1.1%.
Still for that read-out and setting: next, `CCc1ccc(Oc2nccc(-c3c(-c4ccc(F)cc4)ncn3C3CCNCC3)n2)cc1`: 2.83%; `Fc1ccc(-c2c(-c3ccncc3)nc3n2CCS3)cc1`: 1.66%.
With `Fc1ccc(-c2ncn(C3CCNCC3)c2-c2ccnc(Oc3ccc4c(c3)OCO4)n2)cc1`, the inhibition was -0.15%.
Take `Nc1nccc(-c2c(-c3ccc(F)cc3)ncn2C2CCC(O)CC2)n1` (stereo unspecified): the inhibition stood at 4.04%.
In the case of `c1ccc(-c2n[nH]cc2-c2ccnc(-c3ccc(OCCN4CCOCC4)cc3)c2)nc1`, the inhibition came to 2.93%.
Still for that read-out and setting: as for `COc1cccc(/C=N/Nc2ncnc3c2cnn3-c2cccc(OC)c2)c1`, the figure is -1.93%.
Take `CCS(=O)(=O)c1ccc(OC)c(Nc2ncc(-c3cccc(-c4ccccc4F)c3)o2)c1`: the inhibition is -0.27%.
In the case of `Fc1ccc(-c2ncn(C3CCNCC3)c2-c2ccnc(Oc3ccc(Oc4ccccc4)cc3)n2)cc1`, the inhibition is 2.78%.
In the case of `NCc1ccc(-n2c(-c3nonc3N)nc3cnccc32)cc1`, the inhibition is -0.73%.
On the same count and under the same terms, as for `CCc1nccc2c1nc(-c1nonc1N)n2CC`, the figure is -1.83%.
With `COc1cc2ncn(-c3cc(OCCc4ccccc4)c(C(N)=O)s3)c2cc1OC`, the inhibition is -2.27%.
With `FC(F)(F)c1cccc(Nc2nccc(-c3cnn4nc(-c5ccccc5)ccc34)n2)c1`, the inhibition was -3.24%.
With `COC(=O)Nc1nc2ccc(Sc3ccc(NC(=O)Nc4cc(C(F)(F)F)ccc4F)cc3)cc2[nH]1`, the inhibition is -1.61%.
Turning to `COc1ccc(C2=C(N3CCc4ccccc43)C(=O)NC2=O)cc1`, the inhibition turned out to be 2.06%.
`CN1CCN(CCCNc2nc3ccc(Oc4ccc(NC(=O)Nc5cc(C(F)(F)F)ccc5F)cc4)cc3[nH]2)CC1`: the inhibition amounted to 0.74%.
As to `CCC(=O)Nc1ccc(C)c(-c2ccc(C(=O)NCC3CC3)cc2)c1`, the inhibition was -3.71%.
Same read-out and setting: next, `CN(c1ccc(NC(=O)Nc2c(Cl)cccc2Cl)cc1)c1ccnc(Nc2cccc(CS(C)(=O)=O)c2)n1`: -3.71%.
As to `NS(=O)(=O)c1ccc(N/N=C2\C(=O)Nc3ccc(C(=O)NCCCn4ccnc4)cc32)cc1`, the inhibition is 6.6%.
For `Cc1ccc(NC(=O)c2ccoc2)cc1-c1ccc(C(=O)NCC2CC2)cc1`, the inhibition is -2.75%.

For the next assay, the target named is Serine/threonine-protein kinase PAK 1 (Homo sapiens) (UniProt Q13153). Conditions: at 0.1 µM.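 Further: values are mean PAK1 inhibition from the GSK PKIS kinase inhibitor set screen.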
Chain of Serine/threonine-protein kinase PAK 1 (Homo sapiens) (Q13153 whole entry): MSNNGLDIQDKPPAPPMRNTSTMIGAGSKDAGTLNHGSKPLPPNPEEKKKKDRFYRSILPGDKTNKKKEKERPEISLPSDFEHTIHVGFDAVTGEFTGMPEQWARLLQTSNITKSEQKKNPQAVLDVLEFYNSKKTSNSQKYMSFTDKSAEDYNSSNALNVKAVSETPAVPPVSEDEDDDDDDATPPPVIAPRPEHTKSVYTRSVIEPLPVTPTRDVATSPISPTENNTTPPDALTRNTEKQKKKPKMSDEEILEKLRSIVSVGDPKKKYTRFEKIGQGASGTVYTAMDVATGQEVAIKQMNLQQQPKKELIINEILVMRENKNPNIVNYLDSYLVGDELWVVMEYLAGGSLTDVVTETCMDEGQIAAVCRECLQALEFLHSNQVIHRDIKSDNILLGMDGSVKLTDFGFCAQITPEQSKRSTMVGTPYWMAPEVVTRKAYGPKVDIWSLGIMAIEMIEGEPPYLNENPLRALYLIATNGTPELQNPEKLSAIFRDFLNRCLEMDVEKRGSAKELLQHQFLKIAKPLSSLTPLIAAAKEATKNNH
`O=C(Nc1n[nH]c2nc(-c3ccc(O)cc3)c(Br)cc12)C1CC1`: the inhibition stood at 7.71%.
On to `Fc1ccc(-c2ncn(CCCN3CCOCC3)c2-c2ccncc2)cc1`, for which the inhibition was found to be 2.56%.
Turning to `COc1ccc2cc(-c3c(-c4ccncc4)nc(-c4ccc([S+](C)[O-])cc4C)n3C)ccc2c1` (stereo unspecified), the inhibition is -1.49%.
For `c1ccc(Oc2ccc(Nc3ncc(-c4ccccc4)o3)cc2)cc1`, the inhibition was -1.14%.
For `C[C@@H](Oc1cc(-n2cnc3ccc(OC4CCN(C)CC4)cc32)sc1C(N)=O)c1ccccc1Cl`, the inhibition turned out to be 5.45%.
Same read-out and setting: next, `NC(=O)c1cc(-c2ccncc2)cc(-c2ccccc2)c1N`: 7.55%; `O=C(NCC1CC1)c1ccc(-c2cccc(C(=O)NC3CC3)c2)cc1`: 1.6%; `O=C1Nc2ccccc2/C1=C/Nc1ccc(-n2cncn2)cc1`: 6.65%.
For `CN(C)c1ccc2c(c1)/C(=C/Nc1ccc(S(N)(=O)=O)cc1)C(=O)N2`, the inhibition worked out at 4.25%.
With `C[C@@H](Oc1cc(-n2cnc3ccc(OCC4CCN(C)CC4)cc32)sc1C(N)=O)c1ccccc1Cl`, the inhibition is 9.41%.
Still for that read-out and setting: as for `CN(C)CCCNc1nccc(-c2c(-c3ccc(F)cc3)nn3cc(C(F)(F)F)ccc23)n1`, the figure is -1.51%; as for `COc1ccc2ncn(-c3cc(O[C@H](C)c4ccccc4Cl)c(C(N)=O)s3)c2c1`, 3.16%; as for `CN(C)CCOc1ccc(-c2cc(-c3ccc4c(c3)CCC4=NO)c(-c3ccncc3)o2)cc1`, -4.98%.
The same measure, in the same setting: next, `Cc1nnc(-c2ccc(C)c(-c3ccc(C(=O)NCc4ccc(Cl)cc4)cc3)c2)o1`: 7.92%.
As to `O=C(Nc1n[nH]c2nc(-c3ccco3)ccc12)C1CC1`, the inhibition was 0.35%.
As to `CCc1ccc(Oc2nccc(-c3c(-c4ccc(F)cc4)ncn3C3CCNCC3)n2)cc1`, the inhibition came to 4.48%.
For `Fc1ccc(-c2c(-c3ccncc3)nc3n2CCS3)cc1`, the inhibition came out at 6.15%.
Regarding `Fc1ccc(-c2ncn(C3CCNCC3)c2-c2ccnc(Oc3ccc4c(c3)OCO4)n2)cc1`, the inhibition came to 6.43%.
Turning to `Nc1nccc(-c2c(-c3ccc(F)cc3)ncn2C2CCC(O)CC2)n1` (stereo unspecified), the inhibition was -2.38%.
On the same count and under the same terms, as for `c1ccc(-c2n[nH]cc2-c2ccnc(-c3ccc(OCCN4CCOCC4)cc3)c2)nc1`, the figure is -0.81%; as for `COc1cccc(/C=N/Nc2ncnc3c2cnn3-c2cccc(OC)c2)c1`, 7.47%.
For the compound `CCS(=O)(=O)c1ccc(OC)c(Nc2ncc(-c3cccc(-c4ccccc4F)c3)o2)c1`, the inhibition was -2.19%.
The same measure, in the same setting: as for `Fc1ccc(-c2ncn(C3CCNCC3)c2-c2ccnc(Oc3ccc(Oc4ccccc4)cc3)n2)cc1`, the figure is 6.63%; as for `NCc1ccc(-n2c(-c3nonc3N)nc3cnccc32)cc1`, 12%.
For the compound `CCc1nccc2c1nc(-c1nonc1N)n2CC`, the inhibition was determined as 3.29%.
For the compound `COc1cc2ncn(-c3cc(OCCc4ccccc4)c(C(N)=O)s3)c2cc1OC`, the inhibition is -1.36%.
As to `FC(F)(F)c1cccc(Nc2nccc(-c3cnn4nc(-c5ccccc5)ccc34)n2)c1`, the inhibition amounted to 6.28%.
Take `COC(=O)Nc1nc2ccc(Sc3ccc(NC(=O)Nc4cc(C(F)(F)F)ccc4F)cc3)cc2[nH]1`: the inhibition is -1.15%.
`COc1ccc(C2=C(N3CCc4ccccc43)C(=O)NC2=O)cc1`: the inhibition came to 7.07%.
As for `CN1CCN(CCCNc2nc3ccc(Oc4ccc(NC(=O)Nc5cc(C(F)(F)F)ccc5F)cc4)cc3[nH]2)CC1`, the inhibition came to 3.77%.
With `CCC(=O)Nc1ccc(C)c(-c2ccc(C(=O)NCC3CC3)cc2)c1`, the inhibition was determined as 3.98%.
Same read-out and setting: as for `CN(c1ccc(NC(=O)Nc2c(Cl)cccc2Cl)cc1)c1ccnc(Nc2cccc(CS(C)(=O)=O)c2)n1`, the figure is -0.06%; as for `NS(=O)(=O)c1ccc(N/N=C2\C(=O)Nc3ccc(C(=O)NCCCn4ccnc4)cc32)cc1`, 4.13%.
In the case of `Cc1ccc(NC(=O)c2ccoc2)cc1-c1ccc(C(=O)NCC2CC2)cc1`, the inhibition came out at 3.52%.
